Experimental data published in PubChem BioAssay (NCI).
Compounds without any hit were thinned out: in the full panel of roughly 83,000, 20% have a hit.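 Treatment: one concentration, 48 hours, 96-well format. Scoring: percent growth, with anything below 10 considered active.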 The source made the active and inactive calls.

How the values were obtained:
Assay in all cases: NCI-60 one-dose screen, 48 h (100 = growth as untreated, 0 = no growth, -100 = all killed)
Settings in all cases: 10 µM unless noted
DU-145 prostate = test system: DU-145 prostate
K-562 leukemia = test system: K-562 leukemia
MALME-3M melanoma = test system: MALME-3M melanoma
MDA-MB-231 breast = test system: MDA-MB-231 breast
RXF 393 renal = test system: RXF 393 renal
SF-268 CNS = test system: SF-268 CNS
SF-295 CNS = test system: SF-295 CNS
SF-539 CNS = test system: SF-539 CNS
UACC-257 melanoma = test system: UACC-257 melanoma
M14 melanoma = test system: M14 melanoma
HCT-15 colon = test system: HCT-15 colon
HT29 colon = test system: HT29 colon
SNB-75 CNS = test system: SNB-75 CNS
SNB-19 CNS = test system: SNB-19 CNS
U251 CNS = test system: U251 CNS
PC-3 prostate = test system: PC-3 prostate
SK-MEL-5 melanoma = test system: SK-MEL-5 melanoma
UACC-62 melanoma = test system: UACC-62 melanoma
LOX IMVI melanoma = test system: LOX IMVI melanoma

Measured: growth

O=C(NCc1ccc(Cn2c(=O)sn(-c3ccccc3)c2=O)cc1)OCc1ccc2c(Br)cc(Br)c(O)c2n1
active: DU-145 prostate -89.6% | K-562 leukemia 5.05% | MALME-3M melanoma -76.7% | MDA-MB-231 breast -53.4% | RXF 393 renal -90.9% | SF-268 CNS -59.9% | SF-295 CNS 9.81% | SF-539 CNS -93.6% | UACC-257 melanoma -17.2% | M14 melanoma -62.6% | HCT-15 colon -10.2% | HT29 colon -66.6% | SNB-75 CNS -93.8% | U251 CNS -83.6% | PC-3 prostate -56.1% | SK-MEL-5 melanoma -97.4% | UACC-62 melanoma -76.1% | LOX IMVI melanoma -92.3%
inactive: SNB-19 CNS 19.2%

Fc1ccc(NC(=S)c2ccccc2)cc1
inactive: DU-145 prostate 106% | K-562 leukemia 105% | MALME-3M melanoma 96.2% | MDA-MB-231 breast 102% | RXF 393 renal 109% | SF-268 CNS 99% | SF-295 CNS 95.8% | SF-539 CNS 97.6% | UACC-257 melanoma 98.9% | M14 melanoma 100% | HCT-15 colon 102% | HT29 colon 109% | SNB-75 CNS 99.7% | SNB-19 CNS 100% | U251 CNS 98.5% | PC-3 prostate 100% | SK-MEL-5 melanoma 101% | UACC-62 melanoma 88.9% | LOX IMVI melanoma 112%

Cn1cc(-c2noc(-c3cn(C)c4ncc(F)cc34)n2)c2ccccc21
active: SNB-75 CNS 1.91%
inactive: DU-145 prostate 79.2% | K-562 leukemia 77% | MALME-3M melanoma 66% | MDA-MB-231 breast 55.1% | RXF 393 renal 73.1% | SF-268 CNS 71.4% | SF-295 CNS 49.6% | SF-539 CNS 75.2% | UACC-257 melanoma 101% | M14 melanoma 71.7% | HCT-15 colon 58.2% | HT29 colon 66.1% | SNB-19 CNS 81.2% | U251 CNS 30.8% | PC-3 prostate 71.7% | SK-MEL-5 melanoma 82.8% | UACC-62 melanoma 80.1% | LOX IMVI melanoma 52.3%

COc1cc2c(c(OC)c1)C1c3cc(OC)ccc3NC(=O)N1CC2 (stereo not given)
inactive: DU-145 prostate 102% | K-562 leukemia 30.8% | MALME-3M melanoma 75.5% | MDA-MB-231 breast 66.5% | RXF 393 renal 98.2% | SF-268 CNS 80.4% | SF-295 CNS 74% | SF-539 CNS 85.1% | UACC-257 melanoma 90.8% | M14 melanoma 59.4% | HCT-15 colon 49.7% | HT29 colon 32.3% | SNB-75 CNS 83.2% | SNB-19 CNS 87.5% | U251 CNS 74.9% | PC-3 prostate 77.7% | SK-MEL-5 melanoma 82.2% | UACC-62 melanoma 66% | LOX IMVI melanoma 89.7%

O=C(O)c1cccc(CN2CCN(c3cc4c(cc3F)c(=O)c(C(=O)O)cn4C3CC3)CC2)c1O
inactive: DU-145 prostate 112% | K-562 leukemia 102% | MALME-3M melanoma 96.3% | MDA-MB-231 breast 106% | RXF 393 renal 118% | SF-268 CNS 105% | SF-295 CNS 104% | SF-539 CNS 101% | UACC-257 melanoma 97.7% | M14 melanoma 101% | HCT-15 colon 104% | HT29 colon 102% | SNB-75 CNS 92.2% | SNB-19 CNS 99.2% | U251 CNS 96.2% | PC-3 prostate 93.7% | SK-MEL-5 melanoma 102% | UACC-62 melanoma 102% | LOX IMVI melanoma 97.9%

O=C(CCNCc1ccccc1)c1ccccc1
inactive: DU-145 prostate 105% | K-562 leukemia 108% | MALME-3M melanoma 104% | MDA-MB-231 breast 121% | RXF 393 renal 116% | SF-268 CNS 108% | SF-295 CNS 90% | SF-539 CNS 98.1% | UACC-257 melanoma 102% | M14 melanoma 105% | HCT-15 colon 106% | HT29 colon 106% | SNB-75 CNS 109% | SNB-19 CNS 114% | U251 CNS 101% | PC-3 prostate 106% | SK-MEL-5 melanoma 99% | UACC-62 melanoma 97.5% | LOX IMVI melanoma 105%

O=C1COCCN1c1ccc(NCc2cn(Cc3cccc4ccccc34)c3ccccc23)cc1
inactive: DU-145 prostate 98.7% | K-562 leukemia 84.6% | MALME-3M melanoma 90.1% | MDA-MB-231 breast 101% | RXF 393 renal 43.1% | SF-268 CNS 85.3% | SF-295 CNS 89.6% | SF-539 CNS 95.6% | UACC-257 melanoma 78.4% | M14 melanoma 89% | HCT-15 colon 74% | HT29 colon 97.7% | SNB-75 CNS 79.6% | SNB-19 CNS 97.9% | U251 CNS 74.5% | PC-3 prostate 79.4% | SK-MEL-5 melanoma 82.1% | UACC-62 melanoma 41.7% | LOX IMVI melanoma 91%

C=C(C)[C@@H]1CC[C@]2(C(=O)NCCNCCNC(=O)OC(C)(C)C)CC[C@]3(C)[C@H](CC[C@@H]4[C@@]5(C)CCC(=O)C(C)(C)[C@@H]5CC[C@]43C)[C@@H]12
active: MDA-MB-231 breast -33.8% [100 µM] | SK-MEL-5 melanoma -8.44% [100 µM]
inactive: DU-145 prostate 53.5% [100 µM] | K-562 leukemia 38.1% [100 µM] | MALME-3M melanoma 64.3% [100 µM] | RXF 393 renal 35.9% [100 µM] | SF-268 CNS 49.8% [100 µM] | SF-295 CNS 32% [100 µM] | SF-539 CNS 50.1% [100 µM] | UACC-257 melanoma 36.9% [100 µM] | M14 melanoma 54.1% [100 µM] | HCT-15 colon 50.4% [100 µM] | HT29 colon 23.7% [100 µM] | SNB-75 CNS 23.9% [100 µM] | SNB-19 CNS 47.8% [100 µM] | U251 CNS 27.9% [100 µM] | PC-3 prostate 19.1% [100 µM] | UACC-62 melanoma 48.2% [100 µM] | LOX IMVI melanoma 39.6% [100 µM]

COc1ncc(-c2ccc3nccc(C#CCCCCC(=O)NO)c3c2)cc1NS(=O)(=O)c1ccc(F)cc1F
inactive: DU-145 prostate 12.4% | K-562 leukemia 17.3% | HCT-15 colon 24.9%
active: MALME-3M melanoma -40.5% | MDA-MB-231 breast -11.8% | RXF 393 renal -56.6% | SF-268 CNS -11.6% | SF-295 CNS -9.35% | SF-539 CNS -45.7% | UACC-257 melanoma -16.4% | M14 melanoma -48.7% | HT29 colon 7.04% | SNB-75 CNS -15.3% | SNB-19 CNS 4.98% | U251 CNS -14% | PC-3 prostate 7.68% | SK-MEL-5 melanoma -97.3% | UACC-62 melanoma -37.3% | LOX IMVI melanoma -69.4%

CC(C)C1=NOC(=O)C1=Cc1cn(-c2cccnc2)nc1-c1ccccc1
inactive: DU-145 prostate 104% | K-562 leukemia 72.7% | MALME-3M melanoma 111% | MDA-MB-231 breast 96% | RXF 393 renal 64.8% | SF-268 CNS 102% | SF-295 CNS 98.1% | SF-539 CNS 104% | UACC-257 melanoma 111% | M14 melanoma 103% | HCT-15 colon 94.2% | HT29 colon 99.1% | SNB-75 CNS 88.4% | SNB-19 CNS 93.9% | U251 CNS 83.5% | PC-3 prostate 94.1% | SK-MEL-5 melanoma 102% | UACC-62 melanoma 90.4% | LOX IMVI melanoma 80.2%

COc1ccc(-c2cc(-c3ccc(OC)c(OC)c3)nc(SCCCCCC(=O)NO)n2)cc1
inactive: DU-145 prostate 58.8% | K-562 leukemia 26.1% | MALME-3M melanoma 19.4% | MDA-MB-231 breast 42.2% | RXF 393 renal 42.1% | SF-268 CNS 82.3% | SF-295 CNS 72.9% | SF-539 CNS 55.4% | UACC-257 melanoma 41.8% | M14 melanoma 47.7% | HCT-15 colon 96.5% | HT29 colon 31.3% | SNB-75 CNS 46.2% | SNB-19 CNS 65.8% | U251 CNS 38.3% | PC-3 prostate 64.5% | SK-MEL-5 melanoma 31.9% | UACC-62 melanoma 24% | LOX IMVI melanoma 56.9%

CCCc1cc2cc(-n3nc(C)c4c3CC(C)(C)CC4=O)cc(NC3CCSCC3)c2c(=O)[nH]1
inactive: DU-145 prostate 42.9% | K-562 leukemia 19% | MALME-3M melanoma 64.6% | MDA-MB-231 breast 55.6% | RXF 393 renal 33.7% | SF-268 CNS 81.2% | SF-295 CNS 62.2% | SF-539 CNS 75.4% | UACC-257 melanoma 84.6% | M14 melanoma 56.6% | HCT-15 colon 41.4% | SNB-75 CNS 102% | SNB-19 CNS 72% | U251 CNS 72.3% | PC-3 prostate 55.2% | SK-MEL-5 melanoma 70.4% | UACC-62 melanoma 53.2% | LOX IMVI melanoma 54.8%
active: HT29 colon 9.23%

O=C1CC(c2ccccc2)Cc2nc3ccc(Cl)cc3cc21 (stereo not given)
inactive: MALME-3M melanoma 34% | MDA-MB-231 breast 19.5% | RXF 393 renal 21.8% | SF-268 CNS 45.2% | UACC-257 melanoma 69.1% | HCT-15 colon 13.9% | SNB-75 CNS 29.7% | SNB-19 CNS 24.9% | U251 CNS 18.8% | PC-3 prostate 27.7% | UACC-62 melanoma 29.3% | LOX IMVI melanoma 29.7%
active: DU-145 prostate 0.185% | K-562 leukemia 6.83% | SF-295 CNS -3.44% | SF-539 CNS -12% | M14 melanoma 8.98% | HT29 colon 4.39% | SK-MEL-5 melanoma -14.3%

CCn1cc(-c2[nH]c(=S)ncc2-c2ccc(Cl)cc2)c(-c2ccc(Br)cc2)n1
inactive: DU-145 prostate 100% | K-562 leukemia 120% | MALME-3M melanoma 108% | MDA-MB-231 breast 89.1% | RXF 393 renal 109% | SF-268 CNS 75.1% | SF-295 CNS 68.4% | SF-539 CNS 87.5% | UACC-257 melanoma 84.8% | M14 melanoma 66.7% | HCT-15 colon 85.5% | HT29 colon 92.1% | SNB-75 CNS 99.1% | SNB-19 CNS 75.6% | U251 CNS 74.3% | PC-3 prostate 64.3% | SK-MEL-5 melanoma 86.4% | UACC-62 melanoma 76.7% | LOX IMVI melanoma 86.8%

CN(C)CCCNc1nc(-c2cccc(C(Cl)(Cl)Cl)c2)nc(C(Cl)(Cl)Cl)n1
inactive: DU-145 prostate 112% | K-562 leukemia 88.2% | MALME-3M melanoma 88.9% | MDA-MB-231 breast 95.8% | RXF 393 renal 109% | SF-268 CNS 106% | SF-295 CNS 94.1% | SF-539 CNS 110% | UACC-257 melanoma 119% | M14 melanoma 102% | HCT-15 colon 108% | HT29 colon 94.9% | SNB-75 CNS 83.1% | SNB-19 CNS 102% | U251 CNS 105% | PC-3 prostate 98.4% | SK-MEL-5 melanoma 103% | UACC-62 melanoma 99.6% | LOX IMVI melanoma 87.7%
